Test results as given in PubChem BioAssay (NCATS).
Records with an inconclusive call do not appear. Active and inactive are the calls of the source. The call rests on the fitted dose curve; in most records, active means well fitted cell-killing curve with a large enough effect; inconclusive means small, poorly fitted or top-dose-only effect, or effect the other way; inactive means flat fitted curve, though single readings scatter.

Key:
Test in all cases: Primary qHTS to identify gynecologic anti-cancer compounds using libraries of approved drugs and bioactive compounds (AID 1345084); further: nearly all actives have a fitted effect of over 55% in size
CAOV3 = conditions: Gynecologic cancer cell panel viability, ATPlite luminescence, 48 h; series mostly up to 57.5 µM
In short: (§1)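 Luminescence from the ATPlite ATP-monitoring reagent indicates viable cell number; lower signal means cytotoxicity. Cells received compound 16 h after seeding and were exposed for 48 h across five concentrations.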

CASKI = conditions: Gynecologic cancer cell panel viability, ATPlite luminescence, 48 h; series mostly up to 57.5 µM
In short: as §1

Es-2 = conditions: Gynecologic cancer cell panel viability, ATPlite luminescence, 48 h; series mostly up to 57.5 µM
In short: as §1

HeLa = conditions: Gynecologic cancer cell panel viability, ATPlite luminescence, 48 h; series mostly up to 57.5 µM
In short: as §1

Hek293T = conditions: Gynecologic cancer cell panel viability, ATPlite luminescence, 48 h, control line for the selectivity index; series mostly up to 57.5 µM
In short: as §1

JEG-3 = conditions: Gynecologic cancer cell panel viability, ATPlite luminescence, 48 h; series mostly up to 57.5 µM
In short: as §1

OV90 = conditions: Gynecologic cancer cell panel viability, ATPlite luminescence, 48 h; series mostly up to 57.5 µM
In short: as §1

PA-1 = conditions: Gynecologic cancer cell panel viability, ATPlite luminescence, 48 h; series mostly up to 57.5 µM
In short: as §1

SKOV3 = conditions: Gynecologic cancer cell panel viability, ATPlite luminescence, 48 h; series mostly up to 57.5 µM
In short: as §1

Tov-21-G = conditions: Gynecologic cancer cell panel viability, ATPlite luminescence, 48 h; series mostly up to 57.5 µM
In short: as §1

Tov112D = conditions: Gynecologic cancer cell panel viability, ATPlite luminescence, 48 h; series mostly up to 57.5 µM
In short: as §1

Measured: Potency

CN1C(=O)c2ccccc2NC(=O)[C@]12O[C@@H]2c1cccc(O)c1
inactive: CAOV3 | CASKI | Es-2 | HeLa | Hek293T | JEG-3 | OV90 | PA-1 | SKOV3 | Tov-21-G | Tov112D

C=C1CC2C3(C)C(O)CC(=O)C(C)(C)C3C(OC(C)=O)C(OC(C)=O)C2(C)C2C(=O)OC(C)(C(=O)OC)C(=O)C12C (stereo unspecified)
inactive: CAOV3 | CASKI | Es-2 | HeLa | Hek293T | JEG-3 | OV90 | PA-1 | SKOV3 | Tov-21-G | Tov112D

CC1(C)O[C@]23C[C@H]1C[C@H](OC(=O)c1ccoc1)[C@]2(C)[C@@H](OC(=O)c1ccoc1)CCC3(C)O (stereo partly specified)
inactive: CAOV3 | CASKI | Es-2 | HeLa | Hek293T | JEG-3 | OV90 | PA-1 | SKOV3 | Tov-21-G | Tov112D

CC(=O)OC(CSC1CCC(=O)OC(C)CCC(=O)C1)C(=O)O (stereo unspecified)
inactive: CAOV3 | CASKI | Es-2 | HeLa | Hek293T | JEG-3 | OV90 | PA-1 | SKOV3 | Tov-21-G | Tov112D

O=C(c1ccccn1)c1cnn2c(-c3ccncc3)ccnc12
inactive: CAOV3 | CASKI | Es-2 | HeLa | Hek293T | JEG-3 | OV90 | PA-1 | SKOV3 | Tov-21-G | Tov112D

C=C1C2(CCC(=O)OC2(C)C)CC(OC(=O)/C(C)=C/C)C2(C)C13OC14C(=O)OC(C)(C(=O)C12C(=O)OC4C)C3OC(C)=O (stereo unspecified)
inactive: CAOV3 | CASKI | Es-2 | HeLa | Hek293T | JEG-3 | OV90 | PA-1 | SKOV3 | Tov-21-G | Tov112D

Cc1ncc([N+](=O)[O-])n1CC(O)CN1CCOCC1 (stereo unspecified)
inactive: CAOV3 | CASKI | Es-2 | HeLa | Hek293T | JEG-3 | OV90 | PA-1 | SKOV3 | Tov-21-G | Tov112D

C=CCc1ccc(O[C@@H]2O[C@H](CO[C@@H]3O[C@@H](C)[C@H](O)[C@@H](O)[C@H]3O)[C@@H](O)[C@H](O)[C@H]2O)cc1
inactive: CAOV3 | CASKI | Es-2 | HeLa | Hek293T | JEG-3 | OV90 | PA-1 | SKOV3 | Tov-21-G | Tov112D

O=c1ccn(C2OC(CO)C(O)C2O)c(=O)[nH]1 (stereo unspecified)
inactive: CAOV3 | CASKI | Es-2 | HeLa | Hek293T | JEG-3 | OV90 | PA-1 | SKOV3 | Tov-21-G | Tov112D

C=C1CCC2[C@@](C)(C=O)CCC[C@]2(C)[C@H]1CC/C(C)=C/CO (stereo partly specified)
inactive: CAOV3 | CASKI | Es-2 | HeLa | Hek293T | JEG-3 | OV90 | PA-1 | SKOV3 | Tov-21-G | Tov112D

NC(=O)[C@H]1CCCCc2c1[nH]c1ccc(Cl)cc21
inactive: CAOV3 | CASKI | Es-2 | HeLa | Hek293T | JEG-3 | OV90 | PA-1 | SKOV3 | Tov-21-G | Tov112D

CCC(C)/C=C(C)/C=C/C1=CC2=C(Cl)C(=O)C(C)(OC(C)=O)C(=O)C2=CN1CCCC(=O)O (stereo unspecified)
inactive: CAOV3 | CASKI | Es-2 | HeLa | Hek293T | JEG-3 | OV90 | PA-1 | SKOV3 | Tov-21-G | Tov112D

C[C@@H]1CCC2C(C)(C)[C@H](O)CC[C@]2(C)[C@@]12Cc1c(O)cc3c(c1O2)CN(CCO)C3=O (stereo partly specified)
inactive: CAOV3 | CASKI | Es-2 | HeLa | Hek293T | JEG-3 | OV90 | PA-1 | SKOV3 | Tov-21-G | Tov112D

CC1=C2CC3OC3(C)CCC3OC3(C)CC2OC1=O (stereo unspecified)
inactive: CAOV3 | CASKI | Es-2 | HeLa | Hek293T | JEG-3 | OV90 | PA-1 | SKOV3 | Tov-21-G | Tov112D

CC1(C)C(O)CCC2(C)C1C(O)C=C1COC(=O)C12O (stereo unspecified)
inactive: CAOV3 | CASKI | Es-2 | HeLa | Hek293T | JEG-3 | OV90 | PA-1 | SKOV3 | Tov-21-G | Tov112D

CO[C@@H](Cc1ccc(OCCc2nc(-c3ccccc3)oc2C)c2ccsc12)C(=O)O
inactive: CAOV3 | CASKI | Es-2 | HeLa | Hek293T | JEG-3 | OV90 | PA-1 | SKOV3 | Tov-21-G | Tov112D
